According to PubChem BioAssay (NCI):
The panel holds about 83,000 compounds, 20% with a hit somewhere; the sample as a whole holds those more often.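 Values shown are percent growth following 48 h exposure of cells in 96-well plates to a single concentration of compound; below 10 was considered active.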 Calls of active or inactive are those of the source.

Tested on: HL-60(TB) leukemia
Assay: NCI-60 one-dose screen, 48 h (100 = growth as untreated, 0 = no growth, -100 = all killed)
Conditions: 10 µM unless noted

Row | SMILES | growth
1 | O=C1C2=C(Nc3cc(Cl)ccc3N2)OC1c1c[nH]c2ccc(COc3ccccc3)cc12 (centres undefined) | 81.6% (inactive)
2 | O=S(=O)(NCCCNc1cc(-c2cn(-c3ccccc3)nc2-c2cccc(O)c2)ccn1)c1ccc(Br)cc1 | -13.1% (active)
3 | Cc1cc(C(=O)c2ccccc2)cc(C)c1O | 31.3% (inactive)
4 | O=C1OC(Oc2ccccc2)(c2ccccc2)c2ccccc21 (centres undefined) | 83.8% (inactive)
5 | C#C[C@@]1(O)[C@@H](CO)O[C@@H](n2cc(-c3ccco3)c3c(N)ncnc32)[C@@H]1O | 89% (inactive)
6 | Clc1ccc2c(NCCN3CCN(c4ccnc(N5CCCC5)n4)CC3)ccnc2c1 | 37.4% (inactive)
7 | O=c1c2cc(F)cc(Cl)c2sc2c(NCCCNCCO)nc3ccccc3c12 | 77.1% (inactive)
8 | Cn1c(NCCc2ccc(O)c(O)c2)nc2c1c(=O)n(Cc1ccc(Br)cc1)c(=O)n2C | 2.61% (active)
9 | Cc1ccc(C(=O)Nc2cccc(F)c2)cc1NC(=O)C1(c2ncnc3[nH]ccc23)CC1 | 64.7% (inactive)
10 | COc1cc(CNc2oc(-c3ccccc3)c(-c3ccccc3)c2C#N)cc(CN2CCN(C)CC2)c1O | 75.7% (inactive)
11 | O=C1c2c(c3c4ccccc4[nH]c3c3ccc4ccccc4c23)C(=O)N1CCN1CCNCC1 | 43.6% (inactive)
12 | Cc1ccc(-n2nc3n(/c2=N\C(=O)NS(=O)(=O)c2ccc(C)cc2)CCN3C2=NCCN2)cc1 | 146% (inactive)
13 | CCCCN1CCN(c2ccc3nc(-c4ccc5nc(-c6ccc(OCC)cc6)[nH]c5c4)[nH]c3c2)CC1 | 34.3% (inactive)
14 | COc1ccc(-c2nc3sccn3c2/C=C/C(=O)c2cc(OC)c(OC)c(OC)c2)cc1 | 56.5% (inactive)
15 | Clc1ccc(Nc2ncc(Cc3cccc(Cl)c3Cl)s2)cc1 | 100% (inactive)
16 | O=C(Nc1ccccc1O)c1ccc(-c2ccc(Cl)cc2Cl)o1 | 83.7% (inactive)
17 | NC(=O)c1cc(Cl)ccc1NC(=O)/C=C/c1ccccc1 | -30.8% (active)
18 | CN(C)c1ccc(C2Nc3ccccc3-n3cccc32)cc1 (centres undefined) | 123% (inactive)
19 | CCOC(=O)C1=C(C)N=C2Sc3cccc(OC)c3N2[C@H]1c1ccccn1 | 105% (inactive)
20 | Cc1ccccc1[P+](Cc1ccccc1)(c1ccccc1)c1ccccc1 | -26.9% (active)

Row | SMILES | growth
21 | CCOc1ccccc1C(=O)N1CCN(c2cc(Cl)cc(Cl)c2)CC1 | -59% (active)
22 | CN(C)CCN(Cc1ccccc1)c1ccc2ccccc2n1 | 89.7% (inactive)
23 | COc1cc(-c2nn3c(/C=C4/C(=O)Nc5ccccc54)c(-c4ccc(C)cc4)nc3s2)cc(OC)c1OC | 34.8% (inactive)
24 | COc1ccc(C2=NOC(CC(=O)N(CCO)CCO)C2)cc1OC1CCCC1 (centres undefined) | 110% (inactive)
25 | COc1cc(CNC(=O)Cc2ccccc2)ccc1OCc1cn(-c2ccc(F)cc2)nn1 | 104% (inactive)
26 | CCn1cc(C(=O)O)c(=O)c2cnc(N3CCCC3)nc21 | 75.9% (inactive)
27 | CC(C)(C)[Si](C)(C)OCC1OC(n2cnc3c(N)ncnc32)CC1OS(C)(=O)=O (centres undefined) | 104% (inactive)
28 | O=C(N/N=C/c1ccccc1O)c1ccccc1 | 11.4% (inactive)
29 | CN1CCN(Cc2ccc(NC(=O)c3cncc(C#Cc4cnc(N)c5cnccc45)c3)cc2C(F)(F)F)CC1 | -25% (active)
30 | CCN(CC)C(=O)C1(C)CCCC2(C)c3cc(OC(C)=O)ccc3CCC12 (centres undefined) | 71.2% (inactive)
31 | CN(C)c1ccc2c(c1)OC(N)=C(C#N)C2c1ccc2c(c1)CCO2 (centres undefined) | -1.56% (active)
32 | COc1ccc(-c2nc3sccn3c2-c2ccnc(NCCCNS(=O)(=O)c3ccc(F)cc3)n2)cc1 | -3.74% (active)
33 | COc1ccc(-c2cc(-c3ccc(Cl)cc3)nc(SCCCCCCC(=O)NO)n2)cc1 | -18.2% (active)
34 | Cc1cc(OCCO)cc(C)c1Cl | 100% (inactive)
35 | COC(=O)[C@]12CC[C@@H](C)[C@H](C)[C@@H]1C1=CC[C@@H]3[C@@]4(C)C(C#N)=CC(C)=C4CC[C@@]3(C)[C@]1(C)CC2 | -19.3% (active)
36 | O=C(NCCN1CCOCC1)OCc1nc2nc(Cl)nc(N3CCOCC3)c2[nH]1 | -54% (active)
37 | Cc1cc(N(CCNc2ccnc3cc(Cl)ccc23)Cc2ccc3c(c2)OCO3)nc(N2CCN(C)CC2)n1 | -57.8% (active)
38 | CC(=O)N1N=C(c2ccc(Nc3nc(Nc4ccc(F)cc4)nc(Nc4ccc(F)cc4)n3)cc2)CC1c1ccccc1 (centres undefined) | 83% (inactive)
39 | Nc1nc(-c2ccccn2)cc(-c2cc(-c3ccccn3)nc(N)n2)n1 | 105% (inactive)
